The record followed here is PubChem BioAssay (Tox21).

Calls of active or inactive are those of the source. A call without a number means that no potency is given here. The call rests on the fitted dose curve; in most records, active means well fitted activation curve with a large enough effect in the repeat runs; inconclusive means weak or mixed curves; inactive means flat fitted curve, though single readings scatter.

A short description of the assay: A CellTox Green Cytotoxicity Assay to monitor cytotoxicity in HEK293 cells - 0 hour (AID 1224869). Further: nearly all actives have a fitted effect of over 50% in size. As to conditions: CellTox Green fluorescence; series mostly up to 76.8 µM. From the text:
National Center for Advancing Translational Sciences [NCATS]
NIH Chemical Genomics Center [NCGC]
U.S. Environmental Protection Agency [EPA]
National Institutes of Environmental Health Sciences [NIEHS]
National Toxicology Program [NTP]
Cell-based models are critical for drug discovery. Determining the natural cytotoxic effects resulting from test compounds is an essential research activity. A CellTox Green Cytotoxicity Assay to monitor cytotoxicity in real time of continues cell culture during 40 hours of the compound treatment was used to screen Tox21 10K library compounds in Hek293 cells. CellTox Green Cytotoxicity Assay is a nonlytic, homogeneous, biofluorescent method to measure cytotoxicity in cell culture after experimental manipulation. The assay system uses a proprietary asymmetric cyanine dye that is excluded from viable cells but preferentially stains the dead cell's DNA. […] Viable cells produce no appreciable increases in fluorescence. Therefore, the fluorescence signal produced by the binding interaction with dead cell DNA is proportional to cytotoxicity.
The mixture of Hek293 cell suspension and reagents were dispensed at 600cells/6 ul/well in 1536-well tissue culture treated black solid bottom plates using a Multidrop dispenser. After the assay plates were incubated at a 37 C/5% CO2 incubator for 5 hours, 23 nL of compounds dissolved in DMSO, positive and negative controls was transferred to the assay plate by a pintool work station. The plates were incubated at 37 C for 40 hours. The fluorescence intensity were measured at 0h, 8h, 16h, 24h, 32h and 40h time points using ViewLux plate reader during compound treatment.
Turning to `NC(CO)(CO)CO`, the Potency entry was “inactive”.

In the case of `OC[C@H]1O[C@H](O[C@]2(CCl)O[C@H](CCl)[C@@H](O)[C@@H]2O)[C@H](O)[C@@H](O)[C@H]1Cl`, the Potency entry was “inactive”.

As for `COc1ccc(OC(F)(F)F)cc1CN[C@H]1CCCN[C@H]1c1ccccc1`, the Potency result is “inactive”.

On to `CCCc1cc(=O)[nH]c(=S)[nH]1`, for which the Potency result was “inactive”.

For `COc1ccc2cc(S(=O)(=O)N[C@H](CC(=O)N[C@H](Cc3ccc(CN4[C@H](C)CCC[C@@H]4C)cc3)C(=O)N(C)C(C)C)c3ccc4c(c3)OCO4)ccc2c1`, the Potency entry was “inactive”.

For `Nc1ccc([N+](=O)[O-])cc1O`, the Potency entry is “inactive”.

As for `CN(C)C(=O)Nc1ccc(Cl)c(Cl)c1`, the Potency result is “inactive”.

Take `Nc1c(N=Nc2ccc(-c3ccc(N=Nc4cc(S(=O)(=O)O)c5ccccc5c4N)cc3)cc2)cc(S(=O)(=O)O)c2ccccc12`: the Potency result is “inactive”.

As to `CC(O)(P(=O)(O)O)P(=O)(O)O`, the Potency result was “inactive”.

For the molecule `O=CC(=O)c1ccccc1`, the Potency result was “inactive”.

As for `CCc1nc(N)nc(N)c1-c1ccc(Cl)cc1`, the Potency result is “inactive”.

Turning to `C=CCc1ccc(O)c(OC)c1`, the Potency entry was “inactive”.

Turning to `Cc1ccc(S(=O)(=O)O)cc1`, the Potency entry is “inactive”.

For `CC(=O)Nc1c(I)c(NC(C)=O)c(I)c(C(=O)O)c1I`, the Potency entry was “inactive”.

Consider `CCCCCCCCCCCCCCCC[N+](C)(C)Cc1ccccc1`, for which the Potency result is “inactive”.

For the molecule `NC(=O)c1cccnc1`, the Potency entry was “inactive”.

For `C=C(C)C(=O)OCC(C)O` (stereo not given), the Potency entry is “inactive”.

Turning to `NC1CCCCC1`, the Potency entry was “inactive”.

Consider `CCOc1ccc(NC(C)=O)cc1`, for which the Potency entry was “inactive”.

On to `CC(=O)CC(c1ccccc1)c1c(O)c2ccccc2oc1=O` (stereo not given), for which the Potency entry was “inactive”.

Turning to `CCCC[P+](CCCC)(CCCC)CCCC`, the Potency entry is “inactive”.

`CCN(Cc1c(F)cccc1Cl)c1c([N+](=O)[O-])cc(C(F)(F)F)cc1[N+](=O)[O-]`: the Potency result was “inactive”.

As for `CCCCNC(=O)NS(=O)(=O)c1ccc(C)cc1`, the Potency entry was “inactive”.

For `CN1CCc2cccc3c2[C@H]1Cc1ccc(O)c(O)c1-3`, the Potency result was “inactive”.

As for `O=C(O)c1ccccc1`, the Potency result was “inactive”.

As for `CNNCc1ccc(C(=O)NC(C)C)cc1`, the Potency entry is “inactive”.

Turning to `CN(N=O)C(=O)N[C@@H]1[C@@H](O)[C@H](O)[C@@H](CO)O[C@@H]1O`, the Potency entry was “inactive”.

In the case of `COc1ccc2c(c1)c(CC(=O)O)c(C)n2C(=O)c1ccc(Cl)cc1`, the Potency result was “inactive”.

With `O=c1[nH]cc(F)c(=O)[nH]1`, the Potency entry was “inactive”.

In the case of `CC/C(=C(\c1ccccc1)c1ccc(OCCN(C)C)cc1)c1ccccc1`, the Potency entry was “inactive”.

Regarding `CCCCOC(=O)c1ccc(O)cc1`, the Potency entry was “inactive”.

`CCN(CC)C(=O)c1cccc(C)c1`: the Potency result was “inactive”.

Regarding `CN(C)C(=S)SC(=S)N(C)C`, the Potency entry was “inactive”.

In the case of `CC(=O)CCC(=O)O`, the Potency result was “inactive”.

Regarding `Nc1ccc(S(N)(=O)=O)cc1`, the Potency entry is “inactive”.

Regarding `CN(C)CCOC(c1ccccc1)c1ccccc1`, the Potency entry is “inactive”.

For `Cc1c(C(=O)O)c(O)cc2c1C(=O)c1c(O)c([C@@H]3O[C@H](CO)[C@@H](O)[C@H](O)[C@H]3O)c(O)c(O)c1C2=O`, the Potency result is “inactive”.

As for `CC(C)C(=O)Nc1ccc([N+](=O)[O-])c(C(F)(F)F)c1`, the Potency result was “inactive”.

For `CCCCC(CC)C(=O)O` (stereo not given), the Potency result was “inactive”.

Regarding `CC(C)NCC(O)c1ccc(O)c(O)c1` (stereo not given), the Potency result was “inactive”.
